Laboratory results: PubChem BioAssay AID1566 (Sanford-Burnham Center for Chemical Genomics, 2009)
Screen size: about 290,000 compounds; about 1,800 (0.62%) were called active. The sample holds actives, similar compounds and a random draw of the others, so the mix is not that of the screen. No stated cut-off is given here; in the data, active means inhibition above about 50%; inactive means the rest.

Assay: NOD2 signaling inhibitors, cell-based, luminescence, uHTS, HEK293 (AID 1566)
Conditions: HEK293 NOD2/NF-kB luciferase reporter, at 4 µM, hits give high values

inhibition, inactive:
CCOc1ccc(NC(=O)CC2C(=O)N(c3ccccc3)C(=O)N2CCc2cccs2)cc1 (stereo not drawn) 23.4%, Cc1cc(N2CCN(c3nc(-c4ccc([N+](=O)[O-])cc4)cs3)CC2)c2ccccc2n1 15.6%, Cc1c(/C(O)=C2/C(=O)C(=O)N(CCN3CCOCC3)C2c2cccnc2)cnn1-c1ccccc1 (stereo not drawn) 8.5%, O=C(CCc1nnc(CCCCc2ccccc2)o1)NCCc1cccnc1 24.2%, CCCC(=O)NC(c1ccc(C(C)C)cc1)c1ccc2cccnc2c1O (stereo not drawn) 21.9%, CCN1CCN(CC(=O)N2c3ccccc3Sc3ccccc32)CC1 21.1%, Cc1oc(-c2ccc(Cl)cc2)nc1CN1CCCC(C(=O)N2CCOCC2)C1 (stereo not drawn) 10.7%, CC(=O)Nc1ccc(S(=O)(=O)N2CCN(CC(=O)NC3CCCC3)CC2)cc1 -8.9%, COc1ccc(CCNc2oc(COc3ccc(F)cc3)nc2C#N)cc1 -49.7%, O=C(COc1ccc(Cl)cc1Cl)Nc1ccc(Cl)cn1 -209%, CCN(CC(=O)Nc1ccc(N2CCOCC2)cc1)C(=O)c1ccc(C#N)cc1 0.4%, Cc1csc2c(N3CCN(C(=O)Nc4ccc(OC(F)(F)F)cc4)CC3)ncnc12 10.4%, Cc1cccc(C(=O)NC(=S)Nc2ccc(N3CCOCC3)cc2)c1 7.7%, COc1cc(COc2ccc(-c3nnco3)cc2)ccc1OC(F)F 6.2%, Cc1cccnc1NC(=O)c1cccc(S(=O)(=O)N2CCCc3ccccc32)c1 0.8%, COc1ccc(S(=O)(=O)Nc2ccc3c(c2)OCO3)cc1OC -22.1%, Cc1ccc(Cn2c(SC3CCOC3=O)nc3ccccc3c2=O)cc1 (stereo not drawn) -3.1%, c1ccc(-c2ccccc2OCCCN2CCOCC2)cc1 -29.3%, O=C(Nc1cc(S(=O)(=O)N2CCCC2)ccc1OCC(F)(F)F)c1ccccc1F 6.6%, O=C(CSc1nnc(CNC(=O)c2ccco2)o1)Nc1ccc(OC(F)(F)F)cc1 9.8%, Cc1cc(C2=NNC(=NC3CC3)SC2)c(C)n1-c1c(C)n(C)n(-c2ccccc2)c1=O -1.3%, O=C(Nc1ccc2c(c1)OCO2)c1cc(C2CC2)on1 -108%, Cc1cc(C)c(S(=O)(=O)Nc2cc(SCC(=O)O)c(O)c3ccccc23)cc1C 29.2%, COC(=O)CSc1nnc(CNC(=O)c2ccc(S(=O)(=O)N3CCCCC3)cc2)n1C 12.8%, CCS(=O)(=O)C1=NN2C(=N)/C(=C\c3ccc(OS(=O)(=O)c4ccccc4)c(OC)c3)C(=O)N=C2S1 12.5%, CCCCCc1nc2sc3c(c2c(=O)n1NC(=O)c1ccc([N+](=O)[O-])cc1)CC(C)(C)OC3 5.3%, COc1ccc(-c2cc(=O)oc3cc(OCC(C)=O)ccc23)cc1 -11.8%, CCc1ccc(NC(=O)CC2C(=O)N(c3ccc(C)cc3)C(=O)N2C2CC2)cc1 (stereo not drawn) -17.1%, COc1cc(C(=O)Nc2scc(-c3ccccc3)c2C(=O)O)cc(OC)c1OC 13.6%, CC(C)Cn1c(=O)c(C(=O)Nc2cnccn2)c(O)c2ccccc21 16.2%, COc1ccc(-c2coc3c(C)c4oc(=O)c(CCC(=O)O)c(C)c4cc23)cc1 5.8%, COc1ccc(N2CCN(C(=O)c3nc4nc(C)cc(C)n4n3)CC2)cc1 7.4%, Cc1ccc(NC(=O)C2SC(=Nc3ccccc3)C(C(=O)Nc3ccc(Cl)cc3)=C2N)cc1 (stereo not drawn) -14.9%, Cc1ccc(NC(=S)N2CCC(NC(=O)c3ccc(C)cc3)CC2)cc1 -13.6%, COc1ccc(-n2c(C)cc(/C=C3/SC(=S)N(C)C3=O)c2C)cc1 24.3%, Cc1cc(Cl)c(S(=O)(=O)N2CCCC2)cc1OCC(=O)NC1CCCCC1 32.3%, Nn1cnnc1SCC(=O)Nc1ccc(C2CCCCC2)cc1 -14.6%, Cc1ccc(-c2noc(C3CCCN(C(=O)c4ccc(Cl)cc4)C3)n2)o1 (stereo not drawn) -1.8%, CC(C)Nc1ncnc2ccc(Br)cc12 43%, COc1ccc(-c2cc(=O)oc3cc(OCC(=O)N4C[C@H]5C[C@@H](C4)c4cccc(=O)n4C5)ccc23)cc1 3.1%, O=C(Nc1cccc(C(F)(F)F)c1)C1CCN(S(=O)(=O)c2ccc(N3CCCC3=O)cc2)CC1 34.8%, COc1ccc(CC(=O)Nc2nc(-c3ccc(F)c(F)c3)cs2)cc1 15.8%, COc1cc(NC(=O)c2cc3ccccc3cc2OC)ccc1NC(=O)c1cccs1 45.8%, CC(=O)Nc1cccc2c1C(=O)N(c1cccc(OC(C)=O)c1)C2=O 17.8%, O=C(CCc1n[nH]c(=O)[nH]c1=O)N/N=C/c1ccco1 11.3%, O=c1cc(CSc2nnc(COc3ccc(Cl)cc3)o2)c2ccccc2[nH]1 17.3%, Cc1c(CCC(=O)O)c(=O)oc2c(C)c3occ(-c4ccc(Br)cc4)c3cc12 41%, Clc1ccc(Nc2nc(N3CCOCC3)nc(N3CCOCC3)n2)cc1Cl 8.7%, O=C1C=C(c2cccs2)C[C@H](c2ccccc2)[C@H]1n1nnc([N+](=O)[O-])n1 21.7%, Cc1cccc(C(=O)c2cnc3ccccc3c2-c2ccccc2)c1 1.1%, CCCOc1ccc(/C=N/Nc2ccccc2[N+](=O)[O-])c(O)c1 42.2%, CC1CN(CCOc2ccc(Cl)c(Cl)c2)CC(C)O1 (stereo not drawn) -27.9%, CCN(CC)CCNC(=O)c1cc(S(=O)(=O)N2CCc3ccccc32)cn1C 27.1%, C=CCn1c(C)cc(C2=NNC(=Nc3ccc(C)cc3)SC2)c1C 3%, COc1cc(NS(=O)(=O)c2ccc(N/C=C(\C=O)c3nc4ccccc4o3)cc2)nc(OC)n1 11%, COc1cc(CC(=O)NCC2CCCCC2)cc(OC)c1OC -1.9%, Cc1ccc(C)c(C(=O)CN2C(=O)c3ccccc3S2(=O)=O)c1 -15%, Cc1noc(C)c1C(=O)NCc1ccccc1 16.6%, CC(=O)c1sc(-c2ccc(F)cc2F)nc1C -0.7%, Cc1cc(C)n(C(C)CC(=O)N2CCc3ccccc32)n1 (stereo not drawn) 14.5%, CCC(C)c1cc(S(=O)(=O)N2CCOCC2)ccc1OC (stereo not drawn) -10.6%, CCc1nc(SCC(=O)N2CCCc3ccccc32)c2oc3ccccc3c2n1 37%, Cc1ccc(NC(=O)N2CCCC2C(=O)Nc2ccc3c(c2)OCCO3)cc1 (stereo not drawn) -15.1%, N#C/C(=C(/O)COC(=O)c1ccc(C#N)cc1)c1nc2ccccc2s1 -9.9%, COc1cc(C(=O)NCc2ccc(-c3nc4ccccc4s3)cc2)cc(OC)c1OC -72.3%, COc1ccc(/C=N\Nc2ncc(F)c(N3CCOCC3)n2)cc1OC 3.5%, O=C(CC1C(=O)NCCN1C(=O)Nc1ccc(Cl)cc1)Nc1ccc(F)cc1 (stereo not drawn) 8.1%, C=C1CCC[C@]2(C)C[C@H]3OC(=O)C(CNC(C)(CO)CO)[C@H]3CC12 (stereo partly drawn) 3.4%, CCCOc1ccc(/C=N/Nc2ccccc2[N+](=O)[O-])c(OCCC)c1 30.3%, COc1ccc(-c2noc(-c3ccoc3C)n2)cc1 -47.8%, Cc1ccc(NS(=O)(=O)c2ccc(-c3cnc(C4CC4)o3)cc2)cc1 -3.1%, COc1ccc(CCNc2oc(Cc3ccccc3)nc2C#N)cc1OC 36.6%, Cc1cccc(NC(=O)N2CCC(C(=O)c3ccc(F)cc3)CC2)c1 -7.7%, CCOC(=O)C1CCN(C(=O)COC(=O)c2ccc(Br)o2)CC1 20.2%, O=C(CC1CC2CCC1C2)OCC(=O)c1c[nH]c2ccccc12 (stereo not drawn) 12.6%, N#C/C(=C\Nc1ccc(F)c(Cl)c1)S(=O)(=O)c1ccccn1 0.9%, Cc1cc(C(=O)COC(=O)c2ccc[nH]c2=O)c(C)n1-c1ccc(F)cc1 -12.8%, Cc1cc(=O)oc2c(C)c(OC(C)C(=O)Nc3ccc(N4CCC(C)CC4)cc3)ccc12 (stereo not drawn) 3.4%, CCn1cc(CNC(=O)c2ccc3nc(Cc4ccccc4F)oc3c2)cn1 24.7%, CCC(=O)N1CCN(c2ccc(NC(=S)NC(=O)COc3ccccc3)cc2)CC1 8.2%, CC(=O)N1CCN(c2ccc(NC(=O)c3ccc(C(C)(C)C)cc3)cc2)CC1 3.5%, CNC(=S)NC1CC2CCC(C1)N2Cc1ccccc1 (stereo not drawn) 0.2%, Cc1ccc(C(=O)N/C(=C\c2ccc(-c3ccccc3[N+](=O)[O-])o2)C(=O)NCCCN2CCOCC2)cc1 38.2%, COC(=O)CCn1nnc(-c2ccc(C)cc2)n1 -23.2%

inhibition, active:
COc1cccc(/C=N/Nc2ccc(C(=O)O)cc2)c1O 82.8%, N#CC(c1nc2ccccc2nc1N1CCCCC1)S(=O)(=O)c1ccc(Cl)cc1 (stereo not drawn) 55.3%, S=C(NCc1ccccc1)Nc1cccc2cnccc12 52.6%, Cc1nn(-c2ccccc2Cl)c(Cl)c1/C=N/Nc1nc2ccccc2s1 78.1%, CC(C)C(O)(c1ccccc1)C(CN1CCOCC1)c1ccccc1 (stereo not drawn) 56.7%, COc1ccccc1/C=C/C(=O)/C=C/c1ccccc1O 50.2%, CC(C)CNC(=S)N1CCN(c2nc(-c3ccc(Cl)cc3)cs2)CC1 54.9%, C=CCN=C1NN=C(c2cc(C)n(CC=C)c2C)CS1 73.6%, COc1ccc(-c2csc(N3CCN(c4cc(C)nc5ccccc45)CC3)n2)cc1OC 70%, Fc1ccccc1CNc1ncnc2sccc12 56.7%, O=C(O)CCSc1nc2ccccc2s1 65.2%, O=C(N/N=C/c1ccc([N+](=O)[O-])o1)C1CCCC1 60.2%, C[C@H]1O[C@@H](O[C@H]2[C@@H](O)C[C@H](O[C@H]3[C@@H](O)C[C@H](O[C@H]4CC[C@@]5(C)[C@H](CC[C@@H]6[C@@H]5C[C@@H](O)[C@]5(C)[C@@H](C7=CC(=O)OC7)CC[C@]65O)C4)O[C@@H]3C)O[C@@H]2C)C[C@H](O)[C@@H]1O 77.7%, Cc1cc(C(=O)CSc2nnc3ccccn23)c(C)n1-c1ccccc1 66.8%
